The record followed here is PubChem BioAssay (EPA / NIEHS).

Experiment [1] has as its target human Adenosine A2a Receptor (AdoRA2a), ADORA2A (gene 135) (UniProt P29274). The experiment is described as follows: NVS_GPCR_hAdoRA2a: NovaScreen (NVS) G Protein-Coupled Receptor Assay for human Adenosine A2a Receptor (AdoRA2a) (AID 2283256). The essentials: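 Compounds screened in duplicate at 25 uM, with actives followed up in concentration series, for displacement of a radioligand from HEK293-derived receptor protein. Bound counts read by filter scintillation at 1.5 hours, DMSO as baseline.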

Experiment [2] deals with human Adrenergic, Beta 3 Receptor (Adrb3), ADRB3 (gene 155) (UniProt P13945). In words: NVS_GPCR_hAdrb3: NovaScreen (NVS) G Protein-Coupled Receptor Assay for human Adrenergic, Beta 3 Receptor (Adrb3) (AID 2283262). The essentials: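 A cell-free filter binding assay read by scintillation counting, with displacement of a specific radioligand measured after 1 hour. The receptor source was SK-N-MC extracts (cells pretreated with isoproterenol and 8-bromo-cAMP). Compounds were first tested at 25 uM in duplicate and then in concentration series.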
human Adrenergic, Beta 3 Receptor (Adrb3), ADRB3 (gene 155), sequence (P13945 whole entry, looked up): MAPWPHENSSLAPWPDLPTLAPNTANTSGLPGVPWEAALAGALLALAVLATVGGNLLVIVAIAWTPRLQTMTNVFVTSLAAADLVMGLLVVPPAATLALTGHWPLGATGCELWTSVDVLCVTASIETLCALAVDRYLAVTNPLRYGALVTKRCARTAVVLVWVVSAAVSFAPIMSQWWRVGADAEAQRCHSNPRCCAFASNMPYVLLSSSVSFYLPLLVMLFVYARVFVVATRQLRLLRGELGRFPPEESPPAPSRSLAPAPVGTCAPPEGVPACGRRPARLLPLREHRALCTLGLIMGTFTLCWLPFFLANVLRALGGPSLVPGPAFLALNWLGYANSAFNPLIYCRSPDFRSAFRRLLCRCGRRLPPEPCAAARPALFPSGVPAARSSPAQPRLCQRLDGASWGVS

The target in experiment [3] is human Endothelin Receptor Type B (ETB), EDNRB (gene 1910) (UniProt P24530). The experiment is described as follows: NVS_GPCR_hETB: NovaScreen (NVS) G Protein-Coupled Receptor Assay for human Endothelin Receptor Type B (ETB) (AID 2283267). An outline of the steps: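 Filter-based scintillation readout of radioligand displacement, 4 h, using membranes from human astrocytoma cells. Actives from a 25 uM duplicate screen were retested in concentration-response (top 50 uM) relative to DMSO baseline.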

Experiment [4] deals with human Leukotriene B4 Receptor 1 (LTB4-BLT1), LTB4R (gene 1241) (UniProt Q15722). In words: NVS_GPCR_hLTB4_BLT1: NovaScreen (NVS) G Protein-Coupled Receptor Assay for human Leukotriene B4 Receptor 1 (LTB4-BLT1) (AID 2283271). An outline of the steps: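 Cell-free human neutrophil receptor preparation, 1 h exposure, radioligand binding read by filter scintillation counting. Single 25 uM duplicate screen, then concentration series topping at 50 uM; binding loss scored against DMSO baseline.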
human Leukotriene B4 Receptor 1 (LTB4-BLT1), LTB4R (gene 1241), sequence (Q15722 whole entry, looked up): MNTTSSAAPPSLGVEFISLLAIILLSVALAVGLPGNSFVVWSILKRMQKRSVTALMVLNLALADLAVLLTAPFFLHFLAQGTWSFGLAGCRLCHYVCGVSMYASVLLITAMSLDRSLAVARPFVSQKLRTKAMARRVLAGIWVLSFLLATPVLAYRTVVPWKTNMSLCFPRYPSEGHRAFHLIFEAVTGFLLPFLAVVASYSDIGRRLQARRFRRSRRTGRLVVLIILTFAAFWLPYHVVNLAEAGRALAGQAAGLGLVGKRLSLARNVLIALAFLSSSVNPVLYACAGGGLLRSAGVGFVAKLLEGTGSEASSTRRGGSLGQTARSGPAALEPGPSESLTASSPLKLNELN

The target of experiment [5] is human Serotonin, 5-Hydroxytryptamine Receptor 7 (5HT7), HTR7 (gene 3363) (UniProt P34969). In words: NVS_GPCR_h5HT7: NovaScreen (NVS) G Protein-Coupled Receptor Assay for human Serotonin, 5-Hydroxytryptamine Receptor 7 (5HT7) (AID 2283255).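 Further: hits reduce specific radioligand binding relative to DMSO.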 The essentials:
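Filter-bound radioactivity counted after 1 h, with loss of specific radioligand binding fitted against DMSO. Membrane protein came from CHO cells expressing human 5HT7. Chemicals were tested first at 25 uM in duplicate, then in concentration series if active.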

Experiment [6] addresses human Adrenergic, Beta 1 Receptor (Adrb1), ADRB1 (gene 153) (UniProt P08588). In words: NVS_GPCR_hAdrb1: NovaScreen (NVS) G Protein-Coupled Receptor Assay for human Adrenergic, Beta 1 Receptor (Adrb1) (AID 2283258). The essentials: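 Membranes/protein extracted from human neuroepithelioma cells, radioligand competition binding read by filtration and scintillation 2 h post-dose. Single 25 uM duplicate screen, then concentration-response follow-up; DMSO as negative control.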

Experiment [7] addresses human Adrenergic, Alpha 2c Receptor (Adra2C), ADRA2C (gene 152) (UniProt P18825). The experiment is described as follows: NVS_GPCR_hAdra2C: NovaScreen (NVS) G Protein-Coupled Receptor Assay for human Adrenergic, Alpha 2c Receptor (Adra2C) (AID 2283259). An outline of the steps:
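Screened first in duplicate at 25 uM, with actives then run as concentration series. Membranes from Sf9 cells were exposed for 1 h, and displacement of radioligand was counted after filtration, using DMSO as baseline.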

In experiment [8] the target is human Dopamine Receptor D4.4 (DRD4.4), DRD4 (gene 1815) (UniProt P21917). In words: NVS_GPCR_hDRD4.4: NovaScreen (NVS) G Protein-Coupled Receptor Assay for human Dopamine Receptor D4.4 (DRD4.4) (AID 2283264). An outline of the steps:
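Filter-binding assay with a tritiated or iodinated ligand, cell-free receptor prepared from CHO, 1 hour. Loss of bound radioactivity versus DMSO; single 25 uM duplicate screen, then concentration-response for actives.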

Experiment [9] has as its target human Dopamine Receptor D2 (DRD2), DRD2 (gene 1813) (UniProt P14416). The experiment is described as follows: NVS_GPCR_hDRD2s: NovaScreen (NVS) G Protein-Coupled Receptor Assay for human Dopamine Receptor D2 (DRD2) (AID 2283266). An outline of the steps: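 Test compound (25 uM, duplicate in the primary screen; concentration series at follow-up) competed with radioligand for human DRD2 in CHO-derived membrane protein. Filter-based scintillation counting was done 1.5 hours after dosing, with loss of signal analysed against DMSO.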

In experiment [10] the target is human Histamine 1 Receptor (H1), HRH1 (gene 3269) (UniProt P35367). In words: NVS_GPCR_hH1: NovaScreen (NVS) G Protein-Coupled Receptor Assay for human Histamine 1 Receptor (H1) (AID 2283268). The essentials: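 Filter-based scintillation detection of radioligand binding to human H1, 1 h incubation; chemicals screened in duplicate at 25 uM, then concentration-response; signal loss relative to DMSO taken as activity.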

The target in experiment [11] is D(1A) dopamine receptor (Homo sapiens) (UniProt P21728). The experiment is described as follows: NVS_GPCR_hDRD1: NovaScreen (NVS) G Protein-Coupled Receptor Assay for human Dopamine Receptor D1 (DRD1) (AID 2283269). An outline of the steps: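 Radioligand displacement binding on membranes/protein extracted from HEK293 expressing human D1, cell-free; read 1 h after dosing by filter-based scintillation counting. Primary screen in duplicate at 25 uM, actives followed up in concentration series; signal loss versus DMSO baseline.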
D(1A) dopamine receptor (Homo sapiens), sequence (P21728 whole entry, looked up): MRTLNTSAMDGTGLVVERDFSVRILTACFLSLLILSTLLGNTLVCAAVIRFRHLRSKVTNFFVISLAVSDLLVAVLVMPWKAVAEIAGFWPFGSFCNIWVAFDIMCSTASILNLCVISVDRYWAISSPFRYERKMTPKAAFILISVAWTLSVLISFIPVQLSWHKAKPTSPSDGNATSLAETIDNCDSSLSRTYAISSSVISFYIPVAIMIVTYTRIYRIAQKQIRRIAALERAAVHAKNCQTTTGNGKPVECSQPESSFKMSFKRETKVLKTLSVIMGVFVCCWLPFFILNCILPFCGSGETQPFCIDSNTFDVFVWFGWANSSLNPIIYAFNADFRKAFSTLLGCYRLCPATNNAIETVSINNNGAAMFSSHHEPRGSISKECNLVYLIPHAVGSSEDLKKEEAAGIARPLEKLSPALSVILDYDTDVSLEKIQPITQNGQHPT

For experiment [12], the target named is Muscarinic acetylcholine receptor M3 (Homo sapiens) (UniProt P20309). The experiment is described as follows: NVS_GPCR_hM3: NovaScreen (NVS) G Protein-Coupled Receptor Assay for human Muscarinic, M3 Receptor (AID 2283272). The essentials:
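Radioligand displacement binding on human M3 receptor in CHO-derived membranes, 1 h incubation, filter-based scintillation counting. Primary screen in duplicate at 25 uM; actives followed up in concentration series; loss of signal versus DMSO.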

Experiment [13] deals with Muscarinic acetylcholine receptor M5 (Homo sapiens) (UniProt P08912). In words: NVS_GPCR_hM5: NovaScreen (NVS) G Protein-Coupled Receptor Assay for human Muscarinic, M5 Receptor (AID 2283275). The essentials: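 Chemicals passing a primary duplicate screen at 25 uM were run as singleton concentration series, maximum 50 uM. Displacement of a specific radioligand from CHO-extracted receptor was read by filter scintillation after 1 h, relative to DMSO.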
Muscarinic acetylcholine receptor M5 (Homo sapiens), sequence (P08912 whole entry, looked up): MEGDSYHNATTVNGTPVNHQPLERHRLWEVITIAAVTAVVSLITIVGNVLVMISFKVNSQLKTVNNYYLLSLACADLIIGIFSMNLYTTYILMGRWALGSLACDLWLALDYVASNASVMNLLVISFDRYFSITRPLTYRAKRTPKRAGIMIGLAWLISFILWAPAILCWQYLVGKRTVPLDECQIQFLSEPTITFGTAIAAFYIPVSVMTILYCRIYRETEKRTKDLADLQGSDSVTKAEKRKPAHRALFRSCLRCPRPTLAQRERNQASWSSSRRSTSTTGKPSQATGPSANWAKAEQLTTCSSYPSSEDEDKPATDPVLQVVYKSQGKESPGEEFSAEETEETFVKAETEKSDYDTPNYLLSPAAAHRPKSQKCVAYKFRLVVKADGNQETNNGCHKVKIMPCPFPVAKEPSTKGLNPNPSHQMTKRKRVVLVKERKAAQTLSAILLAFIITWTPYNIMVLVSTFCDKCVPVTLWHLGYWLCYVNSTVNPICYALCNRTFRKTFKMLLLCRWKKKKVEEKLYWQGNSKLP

Experiment [14] addresses human Adrenergic, Alpha 2A Receptor (Adra2A), ADRA2A (gene 150) (UniProt P08913). In words: NVS_GPCR_hAdra2A: NovaScreen (NVS) G Protein-Coupled Receptor Assay for human Adrenergic, Alpha 2A Receptor (Adra2A) (AID 2283257). The essentials: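 Displacement of a specific radioligand from HT29 membrane protein was counted by filter scintillation after 1 h. Compounds were screened in duplicate at 25 uM, and actives were retested in concentration series. Fitting was positive-direction against DMSO.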

The target of experiment [15] is Beta-2 adrenergic receptor (Homo sapiens) (UniProt P07550). The experiment is described as follows: NVS_GPCR_hAdrb2: NovaScreen (NVS) G Protein-Coupled Receptor Assay for human Adrenergic, Beta 2 Receptor (Adrb2) (AID 2283261). The essentials: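 Compounds screened in duplicate at 25 uM, then actives in concentration series. Human beta-2 receptor from CHO material, cell-free; radioligand displacement after 1 h measured by filtration and scintillation against DMSO baseline.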

Experiment [16] has as its target Type-1 angiotensin II receptor (Homo sapiens) (UniProt P30556). In words: NVS_GPCR_hAT1: NovaScreen (NVS) G Protein-Coupled Receptor Assay for human Angiotensin II receptor type 1 (AT1) (AID 2283263). An outline of the steps: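 Hits from a 25 uM duplicate screen (threshold e.g. 30% inhibition) were run in concentration-response with 50 uM top concentration. Displacement of specific radioligand from KAN-TS membrane preparations measured after 3 h by filter scintillation, DMSO as baseline.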

The target of experiment [17] is human Muscarinic, M4 Receptor, CHRM4 (gene 1132) (UniProt P08173). The experiment is described as follows: NVS_GPCR_hM4: NovaScreen (NVS) G Protein-Coupled Receptor Assay for human Muscarinic, M4 Receptor (AID 2283274). An outline of the steps:
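Filter-based scintillation counting of radioligand bound to CHO-expressed human M4 preparations after 1 h; loss of signal fitted versus DMSO. Initial duplicate testing at 25 uM, concentration-response follow-up for actives.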

Experiment [18] has as its target Muscarinic acetylcholine receptor M1 (Homo sapiens) (UniProt P11229). In words: NVS_GPCR_hM1: NovaScreen (NVS) G Protein-Coupled Receptor Assay for human Muscarinic, M1 Receptor (AID 2283270). An outline of the steps: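 Actives from a duplicate 25 uM single-point screen were retested in concentration series. Binding measured as displacement of a radioligand from CHO-derived receptor preparation, 1 h incubation, filtration and scintillation counting, analysed as signal loss against DMSO.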

Experiment [19] addresses Muscarinic acetylcholine receptor M2 (Homo sapiens) (UniProt P08172). The experiment is described as follows: NVS_GPCR_hM2: NovaScreen (NVS) G Protein-Coupled Receptor Assay for human Muscarinic, M2 Receptor (AID 2283273). The essentials:
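Radioligand competition binding, cell-free, receptor from CHO; 1 h incubation; scintillation detection. Primary testing at 25 uM in duplicate.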

SMILES strings stand for the structures. Inconclusive results are not listed. Active and inactive are the calls of the source. How the source made its calls: active means hit-call score of the fitted dose curve at least 0.9, where 1 is the maximum; inconclusive means response in the unintended direction; inactive means score below 0.9.

As usually defined, the AC50 is the midpoint of the concentration-response curve, whichever way the signal moves.

human Adrenergic, Alpha 2c Receptor (Adra2C), ADRA2C (gene 152), sequence (P18825 whole entry, looked up): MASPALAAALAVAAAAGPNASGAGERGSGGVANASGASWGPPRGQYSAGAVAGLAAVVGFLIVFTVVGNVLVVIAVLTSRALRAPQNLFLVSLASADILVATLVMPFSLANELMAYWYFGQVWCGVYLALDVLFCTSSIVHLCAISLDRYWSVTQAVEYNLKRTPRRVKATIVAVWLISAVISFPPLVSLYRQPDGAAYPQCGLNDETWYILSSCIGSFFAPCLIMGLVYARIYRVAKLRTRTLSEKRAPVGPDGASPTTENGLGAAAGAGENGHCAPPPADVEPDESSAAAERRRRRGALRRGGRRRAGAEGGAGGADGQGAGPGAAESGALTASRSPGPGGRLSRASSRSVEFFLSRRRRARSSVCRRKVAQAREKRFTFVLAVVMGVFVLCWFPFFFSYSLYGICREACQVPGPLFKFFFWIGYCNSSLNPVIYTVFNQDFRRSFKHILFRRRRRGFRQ
human Adenosine A2a Receptor (AdoRA2a), ADORA2A (gene 135), sequence (P29274 whole entry, looked up): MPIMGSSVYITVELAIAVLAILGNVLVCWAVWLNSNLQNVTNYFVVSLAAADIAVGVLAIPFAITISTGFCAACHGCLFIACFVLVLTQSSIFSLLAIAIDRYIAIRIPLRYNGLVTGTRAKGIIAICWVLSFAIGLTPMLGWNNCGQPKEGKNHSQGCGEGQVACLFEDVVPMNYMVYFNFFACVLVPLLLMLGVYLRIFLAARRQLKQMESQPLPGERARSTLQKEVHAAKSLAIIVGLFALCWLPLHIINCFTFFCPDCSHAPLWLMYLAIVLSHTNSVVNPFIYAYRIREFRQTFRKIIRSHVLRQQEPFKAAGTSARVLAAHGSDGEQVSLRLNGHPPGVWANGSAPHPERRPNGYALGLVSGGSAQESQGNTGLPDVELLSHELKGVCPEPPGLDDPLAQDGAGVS
human Adrenergic, Beta 1 Receptor (Adrb1), ADRB1 (gene 153), sequence (P08588 whole entry, looked up): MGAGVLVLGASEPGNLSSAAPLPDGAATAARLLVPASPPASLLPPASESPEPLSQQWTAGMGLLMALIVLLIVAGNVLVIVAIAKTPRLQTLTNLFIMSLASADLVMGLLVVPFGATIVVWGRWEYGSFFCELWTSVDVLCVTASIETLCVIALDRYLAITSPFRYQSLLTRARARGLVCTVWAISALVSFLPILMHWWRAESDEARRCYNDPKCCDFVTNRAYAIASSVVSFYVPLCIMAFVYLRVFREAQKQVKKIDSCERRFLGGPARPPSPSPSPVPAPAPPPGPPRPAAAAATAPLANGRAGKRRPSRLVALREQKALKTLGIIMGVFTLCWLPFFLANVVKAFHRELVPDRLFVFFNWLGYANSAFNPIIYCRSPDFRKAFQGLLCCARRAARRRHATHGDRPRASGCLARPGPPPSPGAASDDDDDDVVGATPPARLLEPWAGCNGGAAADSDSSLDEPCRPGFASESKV
human Dopamine Receptor D4.4 (DRD4.4), DRD4 (gene 1815), sequence (P21917 whole entry, looked up): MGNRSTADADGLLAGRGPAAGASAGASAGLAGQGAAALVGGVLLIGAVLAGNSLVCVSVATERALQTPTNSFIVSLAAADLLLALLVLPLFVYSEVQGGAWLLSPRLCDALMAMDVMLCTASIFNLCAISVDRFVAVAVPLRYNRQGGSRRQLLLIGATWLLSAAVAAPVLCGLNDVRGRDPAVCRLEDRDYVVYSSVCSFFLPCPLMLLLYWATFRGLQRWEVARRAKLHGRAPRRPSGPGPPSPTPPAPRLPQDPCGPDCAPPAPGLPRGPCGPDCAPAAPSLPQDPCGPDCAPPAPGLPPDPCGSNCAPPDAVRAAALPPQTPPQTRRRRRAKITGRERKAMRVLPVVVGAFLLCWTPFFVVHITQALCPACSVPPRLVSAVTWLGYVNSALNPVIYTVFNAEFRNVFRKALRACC
human Serotonin, 5-Hydroxytryptamine Receptor 7 (5HT7), HTR7 (gene 3363), sequence (P34969 whole entry, looked up): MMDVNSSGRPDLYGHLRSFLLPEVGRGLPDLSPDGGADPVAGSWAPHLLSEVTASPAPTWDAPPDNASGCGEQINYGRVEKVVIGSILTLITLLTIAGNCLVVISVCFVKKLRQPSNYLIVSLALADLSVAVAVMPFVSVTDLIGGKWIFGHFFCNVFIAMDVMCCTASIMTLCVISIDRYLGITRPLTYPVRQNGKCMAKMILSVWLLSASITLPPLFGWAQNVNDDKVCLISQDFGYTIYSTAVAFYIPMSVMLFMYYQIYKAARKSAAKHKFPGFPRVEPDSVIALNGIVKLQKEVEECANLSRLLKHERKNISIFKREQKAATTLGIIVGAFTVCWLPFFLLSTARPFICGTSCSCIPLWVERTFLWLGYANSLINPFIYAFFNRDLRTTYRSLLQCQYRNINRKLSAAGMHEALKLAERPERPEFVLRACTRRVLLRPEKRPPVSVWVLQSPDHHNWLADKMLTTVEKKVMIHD
human Adrenergic, Alpha 2A Receptor (Adra2A), ADRA2A (gene 150), sequence (P08913 whole entry, looked up): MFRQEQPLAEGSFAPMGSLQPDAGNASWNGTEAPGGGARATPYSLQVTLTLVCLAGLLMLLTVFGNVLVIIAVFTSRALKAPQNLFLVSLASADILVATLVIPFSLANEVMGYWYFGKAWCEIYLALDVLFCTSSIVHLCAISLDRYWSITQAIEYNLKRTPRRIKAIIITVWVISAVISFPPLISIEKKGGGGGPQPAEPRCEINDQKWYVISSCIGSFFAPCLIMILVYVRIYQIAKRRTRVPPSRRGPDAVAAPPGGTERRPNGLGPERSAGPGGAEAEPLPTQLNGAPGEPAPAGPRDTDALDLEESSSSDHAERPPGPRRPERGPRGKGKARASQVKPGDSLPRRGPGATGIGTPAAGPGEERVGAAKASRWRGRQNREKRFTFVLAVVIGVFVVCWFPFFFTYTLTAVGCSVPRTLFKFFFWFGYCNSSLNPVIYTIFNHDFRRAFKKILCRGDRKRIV
human Dopamine Receptor D2 (DRD2), DRD2 (gene 1813), sequence (P14416 whole entry, looked up): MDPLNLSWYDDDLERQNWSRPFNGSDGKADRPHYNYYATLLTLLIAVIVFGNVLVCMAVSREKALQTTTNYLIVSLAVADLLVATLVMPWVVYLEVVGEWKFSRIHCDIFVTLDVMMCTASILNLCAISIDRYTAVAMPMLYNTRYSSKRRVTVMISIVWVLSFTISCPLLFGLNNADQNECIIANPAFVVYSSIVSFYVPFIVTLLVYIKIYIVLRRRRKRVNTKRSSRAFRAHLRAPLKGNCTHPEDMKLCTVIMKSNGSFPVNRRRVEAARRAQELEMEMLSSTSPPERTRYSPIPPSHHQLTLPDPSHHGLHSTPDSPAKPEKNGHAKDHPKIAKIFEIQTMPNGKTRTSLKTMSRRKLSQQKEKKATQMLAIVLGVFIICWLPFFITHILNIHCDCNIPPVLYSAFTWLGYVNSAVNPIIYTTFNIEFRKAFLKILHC

Take `OCc1c[nH]c2ccccc12`: the compound was called inactive in experiment [1].

Regarding `OCC(CO)(CO)CO`, the call in experiment [2], in experiment [3] and in [4] was inactive.

As for `NC(N)=O`, in experiment [4], the call was inactive.

With `CCCCCCCCCCCCCCCCOS(=O)(=O)O`, the AC50 was 15.6 µM (active) in experiment [5]; 3.47 µM (active) in [6]; 3.6 µM (active) in experiment [7]; 12.5 µM (active) in [8]; 18.1 µM (active) in experiment [10]; 4.49 µM (active) in experiment [11]. Further, the AC50 in [12] is 8.33 µM (active); in experiment [13] it was 8.94 µM (active). Also, in [9], the compound was called inactive.

On to `O=c1[nH]cnc2c1ncn2[C@H]1CC[C@@H](CO)O1`, for which the compound was called inactive in experiment [8] and in experiment [11]. The AC50 in experiment [9] is 32.7 µM (active).

Turning to `NNC(=O)c1ccncc1`, the compound was called inactive in experiment [14].

As to `COCc1nnc(-c2ccc[n+]([O-])c2)n1-c1c(Cl)c(Cl)cc2[nH]c(=O)c(=O)[nH]c12`, the outcome in [1] was inactive.

Consider `CC(C)CCCCCCOC(=O)C1CCCCC1C(=O)OCCCCCCC(C)C` (stereo not drawn), for which the compound was classed as inactive in [15].

Regarding `CCCCCCCC1CCC(=O)O1` (stereo not drawn), the compound was called inactive in [4].

For the compound `CCCCCCCC/C=C\CCCCCCCC(=O)OC[C@@H](O)[C@H]1OC[C@H](O)[C@H]1O`, the AC50 in [6] was 43.1 µM (active); in experiment [11], 34.5 µM (active).

Take `OC(CCl)CCl`: the AC50 in experiment [14] is 25 µM (active).

As for `C=CCc1cc(S(=O)(=O)c2ccc(O)c(CC=C)c2)ccc1O`, the AC50 in experiment [5] is 9.39 µM (active); in experiment [1], 15.6 µM (active); in experiment [6], 20.1 µM (active); in experiment [7], 8.06 µM (active); in experiment [16] it was 17.1 µM (active); in experiment [8], 25 µM (active). In addition, the AC50 is 33.1 µM (active) in experiment [9], 9.78 µM (active) in experiment [11] and 25 µM (active) in experiment [13]. Moreover, the compound was classed as inactive in experiment [17].

As for `c1ccc(C(O[C@@H]2CCCN(CCc3ccc4c(c3)OCO4)C2)c2ccccc2)cc1`, the AC50 in [5] is 0.99 µM (active); in experiment [14], 18 µM (active); in [6] it was 25 µM (active); in experiment [7] it was 2.51 µM (active); in [15], 13.5 µM (active); in experiment [8] it was 14.8 µM (active). Moreover, the concentration at half-maximal activity (AC50) was 5.47 µM (active) in [9]; 5.62 µM (active) in experiment [10]; 4.11 µM (active) in experiment [11]; 0.031 µM (active) in experiment [18]; 0.0184 µM (active) in [12]; 0.0461 µM (active) in experiment [19]. Also, the AC50 in [17] is 0.0501 µM (active); in experiment [13], 0.00937 µM (active). Besides, the compound was classed as inactive in experiment [2].

Regarding `O=C(O)c1ccc2c(c1)nc(C(=O)NC1CCN(C3CC3)CC1)n2Cc1cc(-c2ccc(Cl)s2)on1`, the AC50 in experiment [14] is 0.308 µM (active). Besides, the compound was classed as inactive in experiment [7].

For `CCc1ccc(O)c(C(C)(C)C)c1`, the outcome in [1] and in [9] was inactive.
